# Measured values reported in the supplement of paper PMC11006884.
# About 6,500 targets were measured; listed, in parts, are those with a hit and a random draw of the rest. About 2% of all pairs of compound and target were hits. A number with no mark means an inactive call.
# Compound: COC(=O)C#Cc1ccccc1 [methyl 3-phenylpropiolate]
# Assay: log2 ratio of iodoacetamide-alkyne labeling of the cysteine site, DMSO over compound (competition); higher = stronger covalent engagement of the cysteine by the compound, active = 1 or more
# Conditions: 500 µM; treatment time 1 h; system: HEK293T cell lysate
# Summary of the method: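 For each cysteine, the log2 competition ratio is mean control-channel reporter intensity over mean compound-channel reporter intensity. HEK293T lysate (2 mg/mL) was exposed to vehicle or electrophile (500 µM, 1 h, ambient temperature), labelled with iodoacetamide alkyne (1 h), clicked to sCIP-TMT reagents, digested overnight with trypsin at 37 °C, streptavidin-enriched and analysed by Orbitrap Eclipse LC-MS/MS with FAIMS and FragPipe. Cysteines quantified in only one of three replicates, each with duplicate channels, were excluded.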
row,Target,log2 ratio of iodoacetamide-alkyne labeling
1,MASTL C285 (UniProt Q96GX5),1.02 (active)
2,EDC3 C137 (UniProt Q96F86),1.09 (active)
3,AKAP1 C389 (UniProt Q92667),1.15 (active)
4,MYBBP1A C968 (UniProt Q9BQG0),0.274
5,NIPBL C1876 (UniProt Q6KC79),0.17
6,PARG C963 (UniProt Q86W56),0.0715
7,MAP1S C841 (UniProt Q66K74),0.464
8,PHF10 C134 (UniProt Q8WUB8),0.0674
9,AKAP1 C102 (UniProt Q92667),0.334
10,UniProt Q7Z2T5_C239,1.28 (active)
11,GIGYF2 C289 (UniProt Q6Y7W6),-0.00206
12,UniProt Q8WVB3_C244,0.59
13,DHX37 C1026 (UniProt Q8IY37),0.317
14,SETD7 C200 (UniProt Q8WTS6),0.34
15,PHF3 C1616 (UniProt Q92576),1.14 (active)
16,ZFYVE16 C174 (UniProt Q7Z3T8),0.35
17,DAZAP1 C39 (UniProt Q96EP5),0.0955
18,HEATR6 C360 (UniProt Q6AI08),0.657

row,Target,log2 ratio of iodoacetamide-alkyne labeling
1,TXNDC17 C43 (UniProt Q9BRA2),1.34 (active)
2,UniProt Q8IX01_C656,2.27 (active)
3,RSBN1L C280 (UniProt Q6PCB5),0.649
4,UniProt Q7RTV0_C46,0.211
5,CNN2 C175 (UniProt Q99439),1.04 (active)
6,CCT7 C29 (UniProt Q99832),1.51 (active)
7,PARK7 C53 (UniProt Q99497),-0.0888
8,NCAPG C202 (UniProt Q9BPX3),0.0426
9,HDAC2 C417 (UniProt Q92769),0.126
10,RDH10 C272 (UniProt Q8IZV5),0.324
11,MACROD1 C199 (UniProt Q9BQ69),-0.0967
12,THOC2 C743 (UniProt Q8NI27),0.442
13,UBR2 C1619 (UniProt Q8IWV8),0.0476
14,GRWD1 C299 (UniProt Q9BQ67),0.364
15,UniProt Q96BD8_C10,0.363
16,NCAPG C751 (UniProt Q9BPX3),0.416
17,PHIP C612 (UniProt Q8WWQ0),-0.25
